Experimental data as given in publication PMC4336329 (PLoS ONE, 2015).
In all, about 310,000 compounds went through this assay and about 14,000 (4.5%) showed an effect of 50% or more. Effects have a minus sign here. For the sample, strong results were picked, then their nearest neighbours and some compounds at random.

These compounds were tested against human ether-à-go-go-related gene (hERG) potassium channel (human, UniProt Q12809) (assay: primary screen, population patch clamp on CHO cells stably expressing hERG; higher = less effect of the substance).
Sequence of human ether-à-go-go-related gene (hERG) potassium channel (Q12809 whole entry, looked up): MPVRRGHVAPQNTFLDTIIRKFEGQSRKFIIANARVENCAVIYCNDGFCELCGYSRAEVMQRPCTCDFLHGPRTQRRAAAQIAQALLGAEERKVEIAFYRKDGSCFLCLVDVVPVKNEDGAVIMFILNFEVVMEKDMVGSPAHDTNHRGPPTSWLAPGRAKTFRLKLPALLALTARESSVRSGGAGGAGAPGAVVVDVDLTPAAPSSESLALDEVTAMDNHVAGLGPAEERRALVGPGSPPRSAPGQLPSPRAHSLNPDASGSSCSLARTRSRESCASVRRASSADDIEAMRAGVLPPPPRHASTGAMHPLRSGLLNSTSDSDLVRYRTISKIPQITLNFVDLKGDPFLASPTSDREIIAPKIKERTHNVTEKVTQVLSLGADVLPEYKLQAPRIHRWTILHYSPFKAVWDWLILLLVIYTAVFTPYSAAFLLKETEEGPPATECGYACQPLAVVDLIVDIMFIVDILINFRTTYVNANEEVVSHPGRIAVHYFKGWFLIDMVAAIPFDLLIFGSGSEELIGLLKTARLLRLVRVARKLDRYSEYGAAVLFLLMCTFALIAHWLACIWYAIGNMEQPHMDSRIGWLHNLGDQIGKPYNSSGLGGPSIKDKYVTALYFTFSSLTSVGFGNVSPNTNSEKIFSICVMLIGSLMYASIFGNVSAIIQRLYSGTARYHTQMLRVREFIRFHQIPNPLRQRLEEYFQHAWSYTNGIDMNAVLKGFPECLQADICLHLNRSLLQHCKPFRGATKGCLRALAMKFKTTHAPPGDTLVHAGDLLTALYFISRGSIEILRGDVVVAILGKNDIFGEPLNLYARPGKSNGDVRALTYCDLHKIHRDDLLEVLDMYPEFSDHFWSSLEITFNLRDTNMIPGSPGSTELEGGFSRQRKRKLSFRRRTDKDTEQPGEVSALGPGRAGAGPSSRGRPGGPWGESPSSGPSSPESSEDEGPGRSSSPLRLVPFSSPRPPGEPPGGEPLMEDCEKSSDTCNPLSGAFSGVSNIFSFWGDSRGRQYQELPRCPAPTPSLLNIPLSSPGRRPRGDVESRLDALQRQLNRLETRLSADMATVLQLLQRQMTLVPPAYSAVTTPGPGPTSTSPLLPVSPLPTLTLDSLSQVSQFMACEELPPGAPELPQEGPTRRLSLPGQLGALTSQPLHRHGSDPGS
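Also: peak tail current of the secondary pulse compared with the same well before compound.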

Row | SMILES | hERG current change (%, negative = inhibition) at 10uM
1 | Cc1nc2cc(NC(=O)CS(=O)(=O)c3ccc(F)cc3)ccc2s1 | -55.8%
2 | COc1cc(C)c(Br)cc1S(=O)(=O)NCCN1CCOCC1 | 12.5%
3 | Cc1ccc(NC(=O)c2sc3ncn(CC(=O)N4CCN(c5ccccn5)CC4)c(=O)c3c2C)cc1Cl | -7.77%
4 | CCOC(=O)c1c(C)[nH]c(C(=O)COC(=O)CN2C(=O)C3CCCCC3C2=O)c1C (stereo not drawn) | -16.8%
5 | S=C(Cc1ccc(-c2ccccc2)cc1)N1CCOCC1 | -11.9%
6 | Cc1ccc(-c2c[n+](CC(=O)Nc3ccccc3C)c3n2CCC3)cc1.[Cl-] | -5.42%
7 | CCOC(=O)C1CCN(C(=O)CNC(=O)Cn2c(C)cc3ccccc3c2=O)CC1 | 6.61%
8 | CCN(CC)CCN1C(=O)c2ccccc2NC1c1cccc(F)c1 (stereo not drawn) | -68.2%
9 | COc1ccc(NC(=O)C23CC4CC(C2)CC(n2cnc(Br)n2)(C4)C3)cc1Cl | 3.08%
10 | O=C(C1COc2ccccc2O1)N1CCN(c2ccccc2Cl)CC1 (stereo not drawn) | 1.69%
11 | COc1cc(Cl)c(C)cc1Nc1ncccn1 | 4.73%
12 | CN1C(=O)Cc2cc(S(=O)(=O)N3CCN(c4ccc(Cl)cc4)CC3)ccc21 | -2.2%
13 | N#CCc1ccc(NC(=O)c2ccc(S(=O)(=O)N3CCOCC3)cc2)cc1 | 1.97%
14 | O=C(NC1CCCC1)C(c1ccncc1)N(C(=O)c1csnn1)c1ccccc1 (stereo not drawn) | 15.1%
15 | Cc1cccc(NCc2ccc([N+](=O)[O-])s2)c1 | -26.7%
16 | CC(C)C(=O)N1CCN(c2ccc([N+](=O)[O-])cc2Cl)CC1 | -30.9%
17 | COC(=O)c1cccc(NC(=O)c2cnn(C)c2)c1 | 15.9%
18 | O=C(CCN1C(=O)NC2(CCCC2)C1=O)Nc1cccc(S(=O)(=O)N2CCOCC2)c1 | 10.7%
19 | COc1cc(N/C=C2\CC(=O)NC(C)=C2C#N)cc(OC)c1OC | 19.6%
20 | O=C(Nc1ccccc1)Nc1cc(S(=O)(=O)N2CCOCC2)ccc1N1CCCC1 | -71%
21 | O=C(NCc1ccco1)c1cc2sccc2n1Cc1ccccc1 | -15.7%
22 | CCOC(=O)c1ccccc1NC(=O)c1ccc2c(=O)n3c(nc2c1)CCCCC3 | -41.3%
23 | COC(=O)C1=C(c2ccc(-c3ccccc3)c(F)c2)C[C@@H]2CC[C@H]1N2C(=O)NC(C)C | -16.8%
24 | CCOC(=O)c1c(C)n(C)c2cc(Br)c(C)cc12 | 23.3%
25 | Cc1ccccc1C(=O)NNC(=O)/C=C\C(=O)O | -11.1%
26 | O=C(NCCO)/C(=C\c1ccc([N+](=O)[O-])o1)NC(=O)c1ccccc1 | 1.55%

Row | SMILES | hERG current change (%, negative = inhibition) at 10uM
27 | CC(C)Oc1ccc(/C(O)=C2/C(=O)C(=O)N(CCN3CCOCC3)C2c2ccccc2)cc1 (stereo not drawn) | 13.6%
28 | O=C1c2oc3ccc(Cl)cc3c(=O)c2C(c2cccc(Br)c2)N1CCO (stereo not drawn) | -13.1%
29 | COC(CNC(=O)CCc1c(C)nc2c(-c3ccc(F)cc3)c(C)nn2c1C)OC | -21.8%
30 | O=C(NCCCc1ccccc1)c1ccc(-n2cncn2)c([N+](=O)[O-])c1 | -60.5%
31 | O=C(Cn1cnc2sc(-c3ccccc3)cc2c1=O)NCc1ccco1 | -3.75%
32 | COc1ccc(CN(CCN(C)C)c2ccccn2)cc1.O=C(O)/C=C\C(=O)O | -38.5%
33 | CC(C)(C)NC(=O)CSc1nnc(-c2ccco2)n1Cc1ccco1 | -5.83%
34 | CC(OC(=O)c1cccc(-n2cnnn2)c1)C(=O)NCc1ccccc1 (stereo not drawn) | 0.976%
35 | Cc1cc2oc(=O)cc(CN3CCN(Cc4ccccc4)CC3)c2cc1O | -53.3%
36 | CCOC(=O)C1=C(CN2CCN(C(=O)OCC)CC2)NC(=O)NC1c1ccc2c(c1)OCO2 (stereo not drawn) | -18.4%
37 | Cc1nnc(SCC(=O)N(Cc2ccccc2)C(C)C)n1-c1ccccc1 | -5.28%
38 | Cc1cc(OCc2cc(C(=O)NCc3cc(C(C)C)no3)no2)cc(C)c1Cl | 9.79%
39 | O=C(NCCC1=CCCCC1)c1cc(-c2ccccn2)nc2ccccc12 | 8.77%
40 | CCn1ccnc1CN1CCc2c([nH]c3ccccc23)C1C1CCCCC1 (stereo not drawn) | -19.4%
41 | c1ccc(-c2onc(-c3ccco3)c2-c2ccc3c(c2)OCO3)cc1 | 2%
42 | CSc1ccc(C(=O)C2CCCN(Cc3cccn3-c3cccnc3)C2)cc1 (stereo not drawn) | -65.1%
43 | CC(CCc1ccccc1)NC(=O)Cc1ccccc1 (stereo not drawn) | 2.65%
44 | CN1CCN(S(=O)(=O)c2cccc(C(=O)Nc3sccc3C(N)=O)c2)CC1 | -75.4%
45 | Cc1nc2ccccc2n1CC(O)COc1ccc(Br)cc1 (stereo not drawn) | -49.9%
46 | CC(C)CNC(=O)c1ccccc1SCC(=O)NC12CC3CC(CC(C3)C1)C2 | -5.62%
47 | CCN(CC(=O)Nc1c(F)cccc1F)C(=O)CSc1ccccc1 | 8.37%
48 | COc1ccc(OCC(=O)NCCCCCCNC(=O)COc2ccc(OC)cc2)cc1 | 10.6%
49 | Cc1sc(NC(=O)c2ccccc2)c(C(c2ccccn2)N2CCN(CCO)CC2)c1C (stereo not drawn) | -53.7%
50 | Cc1sc2nc(C3CC3)nc(N3CCN(C(=O)c4ccc(Cl)cc4)CC3)c2c1C.Cl | -57.1%
51 | COc1cnc(-c2ccccn2)nc1Oc1ccc(Cl)cc1 | -0.157%
